Bioassay records from PubChem BioAssay.
Rows were chosen to be rich in hits. Some 3.5% of all compounds tested hit in one or more screens of this group.
Rv3671c protease = Rv3671c serine protease inhibitors, primary screen, biochemical, fluorescence polarization, M. tuberculosis H37Rv; P9WHR9; inhibition, % at 5.96 µM; hit rate 0.048% among 320,000;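 note: extracellular domain of Rv3671c used as enzyme; 0% = enzyme with DMSO and 100% = no enzyme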
Mtb UGM inh = M. tuberculosis UGM enzyme inhibitors, primary screen, biochemical, fluorescence polarization, single point. purified UGM, fluorescence polarization probe displacement. inhibition, % at 10 µM. hit rate 0.06% among 320,000. UDP-galactopyranose mutase (Mycobacterium tuberculosis (strain ATCC 25618 / H37Rv)), …; in the data active = inhibition above about 10%, passing the limit was not always enough
FBA Mtb inh = Mtb FBA enzyme inhibitors, primary screen, biochemical, fluorescence, strain H37Rv | Fructose-bisphosphate aldolase (Mycobacterium tuberculosis (strain ATCC 25618 / H37Rv)), … | purified M. tuberculosis FBA, fluorescence read-out | inhibition, % at 1 µM | hit rate 2.3% among 360,000 | AID 588726, 2011; in the data active = inhibition above about 27%;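 note: 0% = vehicle and 100% = reference inhibitor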
Target sequence (P9WQA3 whole entry, looked up): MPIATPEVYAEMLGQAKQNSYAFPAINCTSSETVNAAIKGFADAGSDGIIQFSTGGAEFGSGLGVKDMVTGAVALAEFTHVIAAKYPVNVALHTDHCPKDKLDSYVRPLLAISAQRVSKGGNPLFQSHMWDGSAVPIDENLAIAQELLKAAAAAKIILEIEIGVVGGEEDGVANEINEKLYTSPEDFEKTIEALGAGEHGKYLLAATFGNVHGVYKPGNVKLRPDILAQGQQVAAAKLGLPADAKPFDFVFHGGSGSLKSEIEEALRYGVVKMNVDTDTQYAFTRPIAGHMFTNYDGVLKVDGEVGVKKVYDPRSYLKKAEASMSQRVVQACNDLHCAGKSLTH
GDH-TPI counter-1 = GDH-TPI coupling enzyme inhibitors, primary screen, artefact control for M. tuberculosis FBA inhibitor project, biochemical, absorbance, full deck; GDH-TPI coupled enzyme counterscreen, NADH absorbance; inhibition, % at 4.8 µM; hit rate 1.2% among 360,000; in the data active = inhibition above about 30%;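 note: 0% = DMSO wells and 100% = wells lacking the enzyme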
Rv3671c confirm = Rv3671c serine protease inhibitors, retest, confirmation, biochemical, fluorescence polarization, M. tuberculosis H37Rv; shares compounds with Rv3671c protease; inhibition, % at 5.96 µM; hit rate 40% among 140
DNA intercal FP = counter-screen: DNA intercalators. hit rate 60% among 35. AID 463198. AC50, µM. shares compounds with Mtb UGM inh. acridine orange-DNA binding, fluorescence polarization;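 active = fitted AC50 no greater than ten times the top concentration tested, cut at about 17 µM in these data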
Mtb FBA inh conf = M. tuberculosis aldolase blockers, biochemical, fluorescence, strain H37Rv, confirmation. hit rate 78% among 5,600. inhibition, % at 1 µM. purified M. tuberculosis FBA, fluorescence read-out. shares compounds with FBA Mtb inh. AID 651616, 2012; in the data active = inhibition above about 27%;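 note: 0% = vehicle wells and 100% = reference inhibitor wells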
GDH-TPI counter-2 = GDH-TPI coupling enzyme inhibitors, artefact control for M. tuberculosis FBA inhibitor project, biochemical, fluorescence, high throughput; shares compounds with FBA Mtb inh; GDH-TPI coupled enzyme counterscreen; inhibition, % at 1 µM; hit rate 81% among 5,600; AID 652141, 2013; in the data active = inhibition above about 10%
GDH-TPI DR = GDH-TPI coupling enzyme inhibitors, dose response, artefact control for M. tuberculosis FBA inhibitor project, biochemical, fluorescence, IC50; shares compounds with FBA Mtb inh; GDH-TPI coupled enzyme assay, artifact counterscreen; IC50, µM; hit rate 79% among 170; AID 652145, 2013; call rule not given here
Starred values were filed as active, the others as inactive; x = no result given; + = active, no number. Cut-off read from the data, not from the text of the source, unless noted: active = inhibition above about 38%; inactive = the rest.

SMILES | Rv3671c protease | Mtb UGM inh | FBA Mtb inh | GDH-TPI counter-1 | Mtb FBA inh conf | GDH-TPI counter-2 | others
Cc1sc(=NC(=O)c2ccco2)n(C)c1-c1ccc(F)cc1 | 0 | 2 | -2 | 26 | x | x
COc1ccccc1-n1c(SCC(=O)N2CCOCC2)nc2ccccc2c1=O | -1 | -3 | 0 | 1 | x | x
O=C(Oc1cncc(Cl)c1)c1ccco1 | 63* | -1 | 33* | 5 | 57* | 62* | Rv3671c confirm=88*
Cc1cc(C)c2nc(C(F)(F)F)nc(NCCCN3CCCC3=O)c2c1 | 0 | 0 | -4 | 16 | x | x | DNA intercal FP=>35
Cc1oc2cc([N+](=O)[O-])c(O)c([N+](=O)[O-])c2c1C(=O)c1ccc(Cl)cc1 | -3 | 2 | 72* | 31* | 14 | 13*
COc1cccc2c1C(=O)c1c(O)c3c(c(O)c1C2=O)CC(O)(C(=O)CO)CC3OC1CC(N)C(O)C(C)O1 (stereo unspecified) | x | x | x | x | x | x | DNA intercal FP=6.8*
CSCCNC(=O)C1(C)CCN1C(=O)c1cc(C)n(C)n1 (stereo unspecified) | x | x | -2 | -5 | x | x
C=CCc1c(C)nc(C)nc1N/N=C/c1ccccc1 | -2 | -2 | 0 | 29 | x | x
CC(C)C(=O)Nc1ccc(NC(=O)c2ccc(COc3ccccc3)cc2)cc1 | 8 | 0 | 0 | 7 | x | x
CC(=O)c1cccc(NC(=O)Cn2cnc(S(=O)(=O)N3CCC(C)CC3)c2)c1 | 5 | 1 | 1 | 18 | x | x
Cc1cc(N2CC(C)OC(C)C2)n2cc(-c3ccccc3)nc2n1 (stereo unspecified) | 10 | 0 | 63* | 6 | + | +
COc1ccc(Cl)c2sc(N3CCN(C(C)=O)CC3)nc12 | 1 | 4 | 1 | 7 | x | x
CCC(C)Sc1cccc(-c2nc3cc(C)ccn3c2NCc2ccccc2)c1 (stereo unspecified) | 5 | 3 | 33* | 12 | 49* | 36*
CC(=O)Nc1cccc(N)c1 | -4 | 1 | 0 | 8 | x | x | DNA intercal FP=>35
COC(=O)c1ccc2nc(-c3cccc(Cl)c3)c(Cc3ccsc3)n2c1 | x | x | 7 | x | x | x
COC(=O)c1ccc2ccn(CC(=O)NC(C)C)c2c1 | 3 | 2 | 85* | -4 | 191* | 143*
CCN(CC)C(=O)COc1cc(C)cc2oc(=O)cc(-c3ccccc3)c12 | -6 | -1 | 2 | 0 | x | x
CC(=O)Nc1cc(-c2ccccc2N(C)C)cn2c(-c3cccc(C(F)(F)F)c3)cnc12 | x | x | 6 | 8 | x | x
COC(=O)CSc1nc(C)c(C(C)=O)cc1C#N | 3 | 0 | 0 | 10 | x | x
CCOc1ccc(-n2cnc3scc(-c4ccc(OC)c(OC)c4)c3c2=O)cc1 | 3 | 2 | 28* | -4 | 30* | 21*
Cc1ccc(-c2cnc(-c3ccccc3C(=O)O)o2)cc1 | -10 | 3 | 70* | 0 | 11 | -3 | GDH-TPI DR=1.6*
O=C1C(Cc2ccc3[nH]ccc3c2)NC(=S)N1c1ccccc1 (stereo unspecified) | 2 | 1 | -1 | 1 | x | x
Cc1nc2nc(NCc3cccs3)nn2c(C)c1Cl | -23 | 0 | 35* | 3 | 62* | 41*
Cc1cc(C)c2c(N)c(C(=O)c3ccccc3)oc2n1 | 3 | x | 5 | 8 | x | x
COc1ccccc1NC(=O)/C(=C/c1cccs1)NC(=O)c1ccco1 | -1 | 1 | -3 | 19 | x | x
SMILES | Rv3671c protease | Mtb UGM inh | FBA Mtb inh | GDH-TPI counter-1 | Mtb FBA inh conf | GDH-TPI counter-2 | others
COc1ccc(CCNC(=O)c2ccc(F)c(S(=O)(=O)N3CCCCC3)c2)cc1 | x | x | -1 | -2 | x | x
Nc1c2ccccc2nc2ccccc12 | -7 | -2 | 63* | 6 | 73* | 48*
Cc1ccccc1-c1ccccc1CN1[C@@H](C(C)C)COCCS1(=O)=O | x | x | 2 | 11 | x | x
COc1ccccc1CCNS(=O)(=O)CCNC(=O)c1ccc2c(c1)OCO2 | -4 | 1 | 2 | 5 | x | x
COc1ccc2noc3c2c1C(=O)c1ccccc1-3 | 6 | 84* | -11 | 3 | x | x | DNA intercal FP=3.1*
COCCN(C(=O)CCSc1ccc(F)cc1)c1c(N)n(Cc2ccccc2)c(=O)[nH]c1=O | 3 | 0 | 3 | 3 | x | x
Cc1ccc(-c2csc3nc4ccc(C(=O)NCCO)cc4c(=O)n23)cc1 | -1 | -3 | 31* | 5 | + | +
CCCNC(=O)c1ccc2nc(-c3ccccc3)c(-c3ccccc3)nc2c1 | -4 | 0 | 31* | 20 | 62* | 41*
CC(C)CSC1=NSC2=NC(=O)/C(=C\c3coc4ccccc4c3=O)C(=N)N12 | -17 | -12 | 12 | 5 | x | x | DNA intercal FP=17*
O=C1c2ccccc2-c2onc3ccc(NCCCn4ccnc4)c1c23 | 131* | 83* | x | x | x | x | Rv3671c confirm=135*;DNA intercal FP=2.5*
C/C=C/c1ccc2c(c1)O[C@@H](CN(C)C(=O)Nc1cc(F)ccc1F)[C@H](C)CN([C@@H](C)CO)S2(=O)=O | x | x | x | x | x | x | DNA intercal FP=>35
CCCCNc1c(-c2ccc(OC)c(SC3CCCCC3)c2)nc2ccc(C)cn12 | 11 | x | 36* | 25 | + | 161*
COC(=O)Cc1c[nH]c2cccc(OCC(O)CN(Cc3ccccc3)C(C)C)c12 (stereo unspecified) | -6 | -2 | 29* | -3 | 25 | 25*
CC1(C)Cc2c(C#N)c(NCCc3ccccc3)nc(-c3ccco3)c2CO1 | 81* | 0 | 35* | 13 | 171* | 135* | Rv3671c confirm=15
O=C(NCCCN1CCc2ccccc2C1)Nc1ccc(Br)cc1 | 1 | -1 | 4 | 6 | x | x
COc1ccc(-c2cc(=O)c3cc(C)ccc3[nH]2)cc1 | -1 | 0 | 15 | 9 | x | x
COc1cc2oc(=O)cc(CN3CCCCC3)c2cc1Cl | x | x | 10 | x | x | x
CCCOP(=O)(c1ccc(N(C)C)cc1)C(O)c1ccc(N(C)C)cc1 (stereo unspecified) | 4 | 1 | 1 | 6 | x | x
CN(C)/C=C1\C=C2C(=O)c3ccccc3N2C1=O | 12 | 103* | -10 | 10 | x | x | DNA intercal FP=0.46*
